The list is not random: actives were taken first. Their share in the collection is about 19%.
HT1080 IDH1KD tx = HT-1080 IDH1 knockdown cell toxicity (counter line) | HT-1080 IDH1 knockdown viability, ATP luminescence, 48 h | Potency, µM (titrated, usually from 46.1 µM), inactives show at the top dose activity, negative = toxicity, actives largely listed as cytotoxic | 360,000 compounds, 2% hits;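 also: 0% = DMSO wells and -100% = cell-free medium wells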
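HT-1080-IDH1KD cells (IDH1 knocked down), 750/well in RPMI with 5% FBS, treated with compound 48 h at 37 degrees C. Viability by CellTiter-Glo luminescence, normalised to DMSO and no-cell wells; concentration-response curves classed.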
KB-3-1 tox = KB-3-1 parental cell cytotoxicity | 400,000 compounds, 1.4% hits | Potency, µM (titrated, usually from 46.1 µM), hits mostly cytotoxic | AID 1347075 | KB-3-1 viability, CellTiter-Glo ATP luminescence, 72 h; also: nearly all actives have a fitted effect of over 60% in size
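Parental KB-3-1 viability, qHTS format: 72 h compound exposure, 37 °C; CellTiter-Glo; media-only wells and DMSO plates as controls; concentration-effect fits on corrected data.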
DT40 TDP1 no CPT = qHTS for Inhibitors of human tyrosyl-DNA phosphodiesterase 1 (TDP1): qHTS in cells in absence of CPT; AID 686978, 2013; DT40 Tdp1-/- hTDP1 cells, no CPT, ATP luminescence, 48 h; Potency, µM (titrated, usually from 46.2 µM), for the others: at the highest dose activity change, negative = growth inhibition, hits mostly inhibitors; 420,000 compounds, 15% hits; also: nearly all actives have a fitted effect of over 55% in size
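Camptothecin absent (DMSO only). Human TDP1-complemented DT40 knockout cells, 400 cells/well, 37 °C for minimum 48 hr; ATP measured via CellTiter-Glo, 30 min dark incubation, luminescence.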
HT1080-NT tox = kills 2HG-producing HT-1080-NT fibrosarcoma cells | HT-1080-NT fibrosarcoma viability, CellTiter-Glo ATP luminescence, 48 h | Potency, µM (series often up to 46.1 µM), without a hit: at the highest dose activity, negative = less viability, actives largely listed as cytotoxic | 360,000 compounds, 1.6% hits;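 also: NT is the 2HG producing partner of a matched IDH1 knockdown line; 0% = DMSO-treated cells and -100% = media-only wells without cells; nearly all actives have a fitted effect of over 55% in size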
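HT-1080-NT fibrosarcoma cells (2HG-overproducing), 750 cells/well in RPMI with 5% FBS, dosed after 2 h and incubated 48 h at 37C. CellTiter-Glo luminescence normalized to DMSO and no-cell wells; concentration-response curves fitted and classed.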
TDP1 cell CPT = DT40-hTDP1 cell growth loss with CPT; chicken DT40 Tdp1-/-;hTDP1 cells + 20 nM CPT, ATP luminescence, 48 h; Potency, µM (highest dose often 46.2 µM), without a hit: at the top dose activity change, negative = growth inhibition, most hits filed as inhibitors; 420,000 compounds, 12% hits; also: nearly all actives have a fitted effect of over 55% in size
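Chicken DT40 Tdp1-/- cells complemented with human TDP1, 400 cells/well, exposed to compounds plus 20 nM camptothecin for at least 48 h at 37 C; viability read as ATP content by CellTiter-Glo luminescence.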
KB-V1 cytotox = kills drug-selected multidrug resistant KB-V1 cells | KB-V1 MDR cells viability, CellTiter-Glo, 72 h | Potency, µM (titrated, usually from 46.1 µM), hits mostly cytotoxic | 400,000 compounds, 3.4% hits; also: nearly all actives have a fitted effect of over 60% in size
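qHTS viability screen in drug-selected KB-V1 MDR cells: 72 h compound treatment at 37 degrees C, ATP luminescence end point.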
* hit, by the source's call; i = inactive; ? = inconclusive; / = no result given; ! = not confirmed by another sample; [ ] = another dose, or the depositor's remark. Calls follow the shape of the dose curve; as a rule, active = well fitted curve in the direction sought with a large enough effect; inconclusive = small, poorly fitted or top-dose-only effect, or another doubt; inactive = no such curve, though single readings can be large; an effect the other way counts as inactive or inconclusive. Unless noted, % is scaled to controls: 0 for no effect and ±100 for the full control effect; potency is read from the fitted curve at half-maximal effect.

SMILES | HT1080 IDH1KD tx | KB-3-1 tox | DT40 TDP1 no CPT | HT1080-NT tox | TDP1 cell CPT | KB-V1 cytotox
COc1ccc(CCC(=O)Nc2c(C)n(C)n(-c3ccccc3)c2=O)cc1 | 11% | i | 5% | -3% | 0% | i
CCCCNS(=O)(=O)c1cccc(NC(=O)[C@@H]2O[C@H](CO)[C@@H](O)[C@H]2O)c1 | 7% | i | 9% | 29% | -2% | i
O=C(NCc1ccccc1)C1c2ccccc2OCC(=O)N1Cc1ccco1 (centres undefined) | 7% | i | -26% | 12% | -13% | i
CC1CC(Nc2ccccc2)c2ccccc2N1C(=O)c1ccco1 (centres undefined) | ? | i | 15µM* | ? | 23µM* | ?
Cc1ccccc1NC(=S)N(CCN1CCCCC1)Cc1ccco1 | 1% | i | ? | 9% | -28% | i
O=S(=O)(Nc1ccc(Cl)cc1)c1cccc(S(=O)(=O)c2ccc(Cl)c(Cl)c2)c1 | / | i | ? | / | ? | i
Cc1ccc(CNC(=O)c2c(Nc3c(C)cccc3C)sc(C(=O)c3ccccc3)c2N)cc1 | / | ? | 15µM* | / | 8.2µM* | ?
NC(c1csc(Nc2ccccn2)n1)C1CCCCC1 (centres undefined) | ? | i | 16µM* | -21% | 15µM* | i
O=C(Nc1cccc(S(=O)(=O)NC2=NCCC2)c1)c1cc(-c2ccccn2)nc2ccccc12 | ? | i | 16µM* | 23µM* | 23µM* | i
COc1cccc(S(=O)(=O)N(C)C[C@@H]2Oc3cc(Br)ccc3S(=O)(=O)N([C@@H](C)CO)C[C@@H]2C)c1 | -14% | i | 26µM* | -2% | ? | ?
CCN(CC)C(=O)N1CCC(NC(=O)c2ccc(C(C)(C)C)cc2)CC1 | -7% | i | 23µM* | -7% | ? | i
CCc1nc2c(OCc3cc(Cl)cc(Cl)c3)cccn2c1N(C=O)Cc1ccc(OC)cc1 | ? | ? | ? | ? | 23µM* | ?
NS(=O)(=O)c1ccc(NC(=O)COC(=O)C2CC(=O)N(Cc3ccccc3)C2)cc1 (centres undefined) | 20% | i | -21% | 2% | 8% | ?
COc1cc(C2c3cc4c(cc3OC(NCc3ccccc3)C2C)OCO4)cc(OC)c1OC (centres undefined) | 1.2µM* | 0.58µM* | 1.5µM* | 1.6µM* | 1.2µM* | ?
Cc1ccc2c(c1)c1c(c(=O)n(Cc3ccccc3)c(=O)n1CC(=O)Nc1ccccc1F)n2C | / | i | ? | / | -5% | i
Cc1ccc(CNC(=O)C(=O)NCCC2CCCCN2S(=O)(=O)c2ccccc2)cc1 (centres undefined) | -25% | i | 15µM* | -16% | ? | ?
CS(=O)(=O)N1CCN=C1SCc1cccc(F)c1 | 0% | i | -20% | 7% | 17% | ?
OCC1OC(n2ccc3c2ncn2ncnc32)C(O)C1O (centres undefined) | 0.65µM* | ? | 0.46µM* | 0.58µM* | 0.37µM* | 0.65µM*
Cc1ccc(-c2onc3ccc(Cl)cc23)cc1 | -5% | i | ? | -7% | -14% | i
Cc1ccccc1NC(=O)CCc1c(C)nn(-c2ccc(N3CCCCC3)nn2)c1C | 9% | i | 21µM*! | -6% | 16µM* | i

Screening data (PubChem BioAssay)
